{"source": "PubChem BioAssay AID651812", "about": "(National Center for Advancing Translational Sciences (NCATS), 2012)", "note": "Among all 2,100 compounds or so, about 650 (31%) were called active. About 16% were inconclusive and are not listed. The list shows a part of the results. Unmarked numbers belong to inactive results. Calls come from the whole dose curve; as a rule, active = well fitted inhibition curve with a large enough effect; inconclusive = small, poorly fitted or top-dose-only effect; inactive = flat fitted curve, though single readings scatter. Potency is the fitted concentration of half-maximal effect."}
{"experiment": "qHTS for inhibitors of Vif-A3G interactions: Cherry picks; note: nearly all actives have a fitted effect of over 80% in size; for activity, negative = fluorescence increase: % of control where 0% means no effect", "conditions": "HeLa A3G-eYFP + Vif (tagged APOBEC3G with the HIV-1 protein that degrades it), 24 h; Potency: eYFP fluorescence increase; series mostly up to 36.9 µM; activity, negative = fluorescence increase: at the top concentration", "description": "The recent discovery and characterization of host restriction factors, which provide a potent defense to invading retroviruses, has provided new targets for antiviral drug development. APOBEC3G (A3G) and APOBEC3F (A3F) are potent cytidine deaminases that block HIV-1 replication; HIV-1 expresses the Vif protein, which counteracts A3G and A3F by binding to them and inducing their proteasomal degradation. The Vif-A3G and Vif-A3F interactions provide two potential targets for development of small molecules which can interfere with the ability of Vif to degrade A3G or A3F. […] To identify inhibitors that can interfere with Vif mediated degradation of A3G and A3F, we have developed Hela cell lines that stably express A3G or A3F tagged with eYFP at the C-terminal end (A3G-eYFP or A3F-eYFP, respectively) and Vif. In the absence of an inhibitor, Vif induces degradation of A3G-eYFP and A3F-eYFP, and the cells are not fluorescent. In the presence of an inhibitor, it is expected that Vif will be unable to degrade A3G-eYFP and/or A3F-eYFP, resulting in an increase in yellow fluorescence. In this assay, Vif A3G was screened against the cherry picks ordered from the MLSMR. NIH Chemical Genomics Center [NCGC] NIH Molecular Libraries Probe Centers Network [MLPCN] MLPCN Grant: MH093245 Assay Submitter (PI): Vinay Pathak, National Cancer Institute\nA3G-Vif cells were harvested from T225 flask and resuspended in phenol free OPTI-MEM medium with 5% FBS. Then 5 uL of 140,000 cells/mL resuspended cells was dispensed into each well of low base Aurora COC 1,536-well plates (black walled, clear bottom) using a Multidrop Combi dispenser. After overnight culture at 37 deg C with 5% CO2, a total of 23 nL of compounds at 5 selected concentrations from the NPC or positive control (2 mM stock of MG132) in DMSO was transferred to each well of the assay plate using a pintool (Kalypsys, San Diego, CA), and the plates were further incubated at 37 deg C with 5% CO2 for 24 hours. After that, the plates were measured on Acumen Explorer (TTP Lab Tech). The fluorescence was detected by 488 nm/Ex and […]."}
{"smiles": "CN1CCCc2cc(/C=C/c3ccnc4ccccc34)ccc21", "Potency": "5.17 µM (active)"}
{"smiles": "Cc1[nH]c2ccccc2c1/C=C/c1ccnc2ccccc12", "activity, negative = fluorescence increase": "-21.3% [at 46.1 µM]"}
{"smiles": "Cc1cc(NC(=O)/C(C#N)=C\\c2ccc(-c3ccc(SC(F)F)cc3)o2)n(-c2ccccc2)n1", "Potency": "14.6 µM (active)"}
{"smiles": "O=C(O)c1cccc(-c2ccc(/C=N/Nc3ccc([N+](=O)[O-])cc3)o2)c1", "Potency": "18.4 µM (active)"}
{"smiles": "C/C(CC(=O)NCc1ccc(Cl)cc1)=N\\NC(=O)COc1ccc(C)cc1Br", "activity, negative = fluorescence increase": "-1.44%"}
{"smiles": "CCN(CC)c1ccc2c(cc1=O)[C@@H](NC)CCc1cc(OC)c(OC)c(OC)c1-2", "activity, negative = fluorescence increase": "-19.2%"}
{"smiles": "COc1ccc(N/C=C/c2nc(SC)nnc2C)cc1", "activity, negative = fluorescence increase": "-23.1% [at 46.1 µM]"}
{"smiles": "Cc1ccc(C(=O)NCCn2c(N)c(C#N)c3nc4ccccc4nc32)cc1", "Potency": "23.1 µM (active)"}
{"smiles": "O=C(Nc1nc2ccccc2s1)c1ccc([N+](=O)[O-])o1", "activity, negative = fluorescence increase": "-9.27%"}
{"smiles": "Cc1cccc(N=C2NC(=O)/C(=C/c3cccn3C)S2)c1", "activity, negative = fluorescence increase": "0.0988%"}
{"smiles": "COC(=O)c1c(-c2ccccc2Cl)noc1/C=C/N(C)C", "activity, negative = fluorescence increase": "0.705%"}
{"smiles": "CC1(C)COC(Cn2c3ccccc3c3ccccc32)O1", "note": "(centres undefined)", "activity, negative = fluorescence increase": "-5.66%"}
{"smiles": "CCOC(=O)c1c(Nc2ccc(Cl)cc2)sc(/C=C2\\C=Nc3ccccc32)c1O", "Potency": "13 µM (active)"}
{"smiles": "CCn1cc(/C=C/c2cc[n+](C)cc2)c2ccccc21", "Potency": "1.77 µM (active)"}
{"smiles": "C=CCN1C(=O)/C(=C2/Sc3ccc(OC)cc3N2CC)SC1=S", "Potency": "14.6 µM (active)"}
{"smiles": "COC(=O)c1cc(C(=O)N2CCN(c3ccccc3OC)CC2)cc([N+](=O)[O-])c1", "activity, negative = fluorescence increase": "-5.78%"}
{"smiles": "COc1ccc(NC(=O)c2oc3ccc(S(=O)(=O)N4CCOCC4)cc3c2C)cc1", "activity, negative = fluorescence increase": "-0.471%"}
{"smiles": "COc1cc(/C=C(\\C#N)c2nc3ccccc3[nH]2)cc(Cl)c1OCc1ccccc1Cl", "Potency": "18.4 µM (active)"}
{"smiles": "CCOC(=O)CN1C(=O)S/C(=C/c2ccc(N3CCCCC3)o2)C1=O", "Potency": "5.8 µM (active)"}
{"smiles": "Cc1ccc(NC(=S)NC(=O)c2ccc(F)cc2)cc1S(=O)(=O)Nc1cccc(Cl)c1", "activity, negative = fluorescence increase": "3.25% [at 46.1 µM]"}
{"smiles": "O=c1oc2cc(O)ccc2cc1-c1nc(-c2ccc(Cl)c(Cl)c2)cs1", "Potency": "1.84 µM (active)"}
{"smiles": "CC1=CC(C)(C)NC(=S)N1c1ccc2ccccc2c1", "activity, negative = fluorescence increase": "-1.3%"}
{"smiles": "COc1ccccc1N1CCN(C(=O)c2ccc3ncsc3c2)CC1", "activity, negative = fluorescence increase": "-5.63%"}
{"smiles": "COc1ccccc1-c1cc(NC=O)c2ncc(-c3cccc(C(=O)N(C)C)c3)n2c1", "activity, negative = fluorescence increase": "-7.96%"}
{"smiles": "C(=C/c1nccc2c1[nH]c1ccccc12)/c1ccc2c(c1)OCO2", "activity, negative = fluorescence increase": "-7.14%"}
{"smiles": "Cc1cc(C)cc(Oc2nc(C(F)(F)F)nc3ccccc23)c1", "activity, negative = fluorescence increase": "-7.3%"}
{"smiles": "Cc1cccc2cc3c(N)c(C(=O)N4CCc5ccccc54)sc3nc12", "Potency": "8.2 µM (active)"}
{"smiles": "O=C1N/C(=N\\N=C\\c2ccco2)SC1Cc1ccccc1[N+](=O)[O-]", "note": "(centres undefined)", "activity, negative = fluorescence increase": "2.93% [at 46.1 µM]"}
{"smiles": "CCN(CC)C(=O)c1sc2nc(-c3cccs3)cc(-c3ccc(Cl)cc3)c2c1N", "Potency": "14 µM (active)"}
{"smiles": "CC(=O)c1cccc(NC(=O)C2CCCN(S(=O)(=O)c3cccc4nonc34)C2)c1", "note": "(centres undefined)", "activity, negative = fluorescence increase": "-16.3% [at 46.1 µM]"}
{"smiles": "CN(C)S(=O)(=O)c1ccc(N2CCCC2)c(C(=O)N2CCN(S(=O)(=O)c3ccc(F)c(F)c3)CC2)c1", "activity, negative = fluorescence increase": "-0.607%"}
{"smiles": "CCCc1nc2c(C)cc(Br)cn2c1Cc1ccccc1", "activity, negative = fluorescence increase": "1.71%"}
{"smiles": "CCn1c(CNC(=O)c2cc(OC)c(OC)c(OC)c2)cc2cc(C)ccc21", "activity, negative = fluorescence increase": "-2.87% [at 46.1 µM]"}
{"smiles": "N#C/C(=C/c1ccc2c(c1)OCO2)C(=O)Nc1ccc(O)cc1", "activity, negative = fluorescence increase": "-6.9%"}
{"smiles": "COC(=O)c1ccc(Nc2c([N+](=O)[O-])ccc3nonc23)cc1", "Potency": "20.6 µM (active)"}
{"smiles": "Cc1cc2nc3s/c(=C/c4ccc(-c5ccccc5C(=O)O)o4)c(=O)n3c2cc1C", "Potency": "20.6 µM (active)"}
{"smiles": "COc1cc(C=C2CCCC(=Cc3ccc(OCC4CO4)c(OC)c3)C2=O)ccc1OCC1CO1", "note": "(centres undefined)", "activity, negative = fluorescence increase": "-3.47%"}
{"smiles": "Cc1ccsc1/C=N\\NC(=O)c1n[nH]c2c1CCC2", "activity, negative = fluorescence increase": "-28.6%"}
{"smiles": "COc1ccc(N(C)S(=O)(=O)c2cccc3cccnc23)c(OC)c1", "activity, negative = fluorescence increase": "2.33%"}
{"smiles": "C=C(/C=C/c1ccc(N(C)C)cc1)c1nc2ccccc2s1", "Potency": "18.4 µM (active)"}
{"smiles": "N#Cc1c(Nc2ccccc2)[n+]([O-])c2ccc(Cl)cc2[n+]1[O-]", "activity, negative = fluorescence increase": "-9.86%"}
{"smiles": "C=C(NC(=O)C(=C)NC(=O)c1csc(C2=NC3c4csc(n4)C4NC(=O)c5csc(n5)C(C(C)(O)C(C)O)NC(=O)C5CSC(=N5)/C(=C/C)NC(=O)C(C(C)O)NC(=O)c5csc(n5)C3(CC2)NC(=O)C(C)NC(=O)C(=C)NC(=O)C(=C)NC(=O)C(C(C)C)NC2C=Cc3c(C(C)O)cc(nc3C2O)C(=O)OC4C)n1)C(N)=O", "note": "(centres undefined)", "Potency": "4.44 µM (active)"}
{"smiles": "O=S(=O)(Nc1nc2ccccc2nc1N1CCc2ccccc2C1)c1ccc(Br)cc1", "activity, negative = fluorescence increase": "-16.9% [at 46.1 µM]"}
{"smiles": "Cc1ccc2oc(/N=C(\\N)NC(=O)C(C)(C)C)nc2c1", "activity, negative = fluorescence increase": "-6.59% [at 46.1 µM]"}
{"smiles": "CCOc1ncccc1C(=O)OCc1ccc(C(=O)OC)cc1", "activity, negative = fluorescence increase": "-9.97%"}
{"smiles": "CCN(CC)c1ccc(/C=C/c2ccnc3ccccc23)cc1", "Potency": "23.1 µM (active)"}
{"smiles": "O=C(N/N=C/c1ccc([N+](=O)[O-])o1)c1sc2ccccc2c1Cl", "Potency": "18.4 µM (active)"}
{"smiles": "O=C(CSc1n[nH]c(-c2ccccn2)n1)Nc1ccc(Cl)cc1", "activity, negative = fluorescence increase": "3.07% [at 46.1 µM]"}
{"smiles": "Cn1c(=O)[nH]c(=O)c2c1nc(Br)n2Cc1cccc(Br)c1", "activity, negative = fluorescence increase": "-5.77%"}
{"smiles": "COc1cc(/C=C2\\SC(=Nc3ccccc3)NC2=O)cc(Cl)c1O", "Potency": "20.6 µM (active)"}
{"smiles": "Cc1cc2nc(SCCOC(=O)Nc3cccc(Cl)c3)nc(C)c2cc1C", "activity, negative = fluorescence increase": "4.01% [at 46.1 µM]"}
{"smiles": "Cc1cc(/C=C2\\SC(=S)N(C)C2=O)c(C)n1-c1ccc(O)cc1", "Potency": "20.6 µM (active)"}
{"smiles": "CCn1ncc(/C=N\\NC(=O)c2csc3ccccc23)c1C", "activity, negative = fluorescence increase": "-10.5%"}
{"smiles": "COc1ccc(C2=NOC(C(=O)NCc3ccc(F)cc3)C2)cc1", "note": "(centres undefined)", "activity, negative = fluorescence increase": "-7.76%"}
